PubChem BioAssay (Tox21)
Inconclusive results are not listed. Values without a mark were called inactive. Calls of active or inactive are those of the source. The call rests on the fitted dose curve; in most records, active means well fitted activation curve with a large enough effect in the repeat runs; inconclusive means weak or mixed curves; inactive means flat fitted curve, though single readings scatter.

assay: A CellTox Green Cytotoxicity Assay to monitor cytotoxicity in HepG2 cells - 8 hour (AID 1224890); conditions: CellTox Green fluorescence; series mostly up to 76.8 µM; cytotoxicity increase: at the top concentration; further: nearly all actives have a fitted effect of over 45% in size
Text: National Center for Advancing Translational Sciences [NCATS]
NIH Chemical Genomics Center [NCGC]
U.S. Environmental Protection Agency [EPA]
National Institutes of Environmental Health Sciences [NIEHS]
National Toxicology Program [NTP]
Cell-based models are critical for drug discovery. Determining the natural cytotoxic effects resulting from test compounds is an essential research activity. A CellTox Green Cytotoxicity Assay to monitor cytotoxicity in real time of continues cell culture during 40 hours of the compound treatment was used to screen Tox21 10K library compounds in HepG2 cells. CellTox Green Cytotoxicity Assay is a nonlytic, homogeneous, biofluorescent method to measure cytotoxicity in cell culture after experimental manipulation. The assay system uses a proprietary asymmetric cyanine dye that is excluded from viable cells but preferentially stains the dead cell's DNA. […] Viable cells produce no appreciable increases in fluorescence. Therefore, the fluorescence signal produced by the binding interaction with dead cell DNA is proportional to cytotoxicity.
The mixture of HepG2 cell suspension and reagents were dispensed at 600cells/6 ul/well in 1536-well tissue culture treated black solid bottom plates using a Multidrop dispenser. After the assay plates were incubated at a 37 C/5% CO2 incubator for 5 hours, 23 nL of compounds dissolved in DMSO, positive and negative controls was transferred to the assay plate by a pintool work station. The plates were incubated at 37 C for 40 hours. The fluorescence intensity were measured at 0h, 8h, 16h, 24h, 32h and 40h time points using ViewLux plate reader during compound treatment.
On the % scale 0 is the no-effect control and ±100 the full control effect; potency means the concentration at half of the fitted maximal effect.

SMILES	cytotoxicity increase	Potency
O=C1CCC(=O)N1Cl	-1.65%	–
CCC(C)C(=O)OCCc1ccccc1 (stereo not given)	-0.577%	–
CC1=NN(c2ccc(S(=O)(=O)O)cc2)C(=O)C1	-0.736%	–
C#CCN[C@@H]1CCc2ccccc21	-15.4% [at 35.3 µM]	–
CC(C)NC(=O)c1ccc(C=O)cc1	2.13% [at 35.3 µM]	–
O=Cc1cc2ccccc2o1	-7.19%	–
CN(C)CC/C=C1/c2ccccc2COc2ccc(CC(=O)O)cc21	2.04% [at 35.3 µM]	–
CN1CCOC(c2ccccc2)c2ccccc2C1 (stereo not given)	19.7% [at 35.3 µM]	–
CC(C)=CCC[C@@](C)(O)[C@H]1CC=C(C)CC1	0.264% [at 35.3 µM]	–
CN(C)CCOC(=O)C(c1ccccc1)C1(O)CCCC1 (stereo not given)	1.79% [at 35.3 µM]	–
CCCC(=O)OC/C=C(\C)CCC=C(C)C	0.659%	–
CC(=O)CC(=O)Nc1ccc(C)cc1C	-7.53%	–
CC12CCC(C1)C(C)(C)C2O (stereo not given)	–	1.95 µM (active)
O=C(O)CCCCCC(=O)O	2.25%	–
CC(=O)C(C)O (stereo not given)	1.48%	–
CN(C)CCN(C)CCO	1.85%	–
ONc1ccccc1	-5.41%	–
COC(=O)c1cc(Cl)cc(Cl)c1	2.03%	–
CCOC(=O)CC1(C)OCC(C)O1 (stereo not given)	1.19%	–
O=[N+]([O-])c1c(Cl)cc(Cl)cc1Cl	-3.23%	–

SMILES	cytotoxicity increase	Potency
[O]=[Mo](=[O])=[O]	-8.17% [at 15.8 µM]	–
CCCC(=O)OCCC(C)CCC=C(C)C (stereo not given)	-9.24%	–
CCCC(CC)c1ccccc1 (stereo not given)	14.3%	–
O=C(O)[C@H](O)c1ccccc1	18.7% [at 35.3 µM]	–
COC(=O)CCCCC(=O)O	-9.19%	–
Cc1cccc(Cl)c1	-0.649%	–
C/C(=C1\CCOC(=O)S1)N(C=O)Cc1cnc(C)nc1N	-1.81% [at 35.3 µM]	–
C=C(C)[C@@H]1CC=C(C)C(=O)C1	6.03%	–
CC(=O)c1cc(C)oc1C	-7.03%	–
c1ccc2cnccc2c1	-3.15%	–
C=CC(=O)CCCCC	-6.26%	–
CCCCCCCCCCCCCCCCCCOCCO	-4.91% [at 15.8 µM]	–
CO/N=C(/C(=O)N[C@@H]1C(=O)N2C(C(=O)[O-])=C(C[n+]3ccn4ncccc43)CS[C@H]12)c1nsc(N)n1	-3.73% [at 35.3 µM]	–
CCC(=O)CC	5.59%	–
CC(C)(CO)C(O)C(=O)NCCCO (stereo not given)	21.8%	–
COC(=O)CCCCC(CCSS/C(CCO)=C(\C)N(C=O)Cc1cnc(C)nc1N)SC(C)=O (stereo not given)	-19.1% [at 35.3 µM]	–
CC(C)(C)NC[C@H](O)COc1cccc2c1CCCC2=O	-17.5% [at 35.3 µM]	–
Cn1nnc2c(C(N)=O)ncn2c1=O	-2.13% [at 35.3 µM]	–
O=NN(CCCl)C(=O)NC1CCCCC1	1.82% [at 35.3 µM]	–
Cc1ccnc(N)c1	-7.06%	–
